A selection: hits, their analogues and other compounds. The true share with any hit is near 2.8%.
Pol kappa inh-1 – inhibitors of human DNA polymerase kappa; purified Pol kappa, fluorescent DNA synthesis assay, 10 min; Potency, µM (doses to about 107 µM), hits mostly inhibitors; hit rate 0.53% among 400,000
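50 nM final substrate added after 15 min RT preincubation of 10 nM Pol kappa with compound; fluorescence read at 0 and 10 min.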
FEN1 inh – inhibitors of human flap endonuclease 1; hit rate 0.35% among 390,000; AID 588795; Recombinant FEN1 flap cleavage, fluorescence, 15 min; Potency, µM (highest dose often 114 µM), most hits filed as inhibitors; note: nearly all actives have a fitted effect of over 65% in size
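Recombinant FEN1 (10 nM) was preincubated with pin-transferred compounds for 15 min at room temperature, then flap DNA substrate (50 nM final) was added. Plates were read at 0 and 15 min, and normalized concentration–response data were fitted to a four-parameter Hill equation.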
Pol beta inh – DNA polymerase beta (human) inhibition; Pol beta primer extension/strand displacement, fluorescence kinetic; Potency, µM (series often up to 114 µM), usual class: inhibitors; hit rate 1.3% among 340,000
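10 nM enzyme + cpd, 15 min RT; start with substrate 50 nM final; read 0 min and after 10 min RT. Corrected, normalized data; 4-parameter Hill curve fit.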
POLI inh – DNA polymerase iota (human) inhibition. hit rate 1% among 390,000. AID 588590. Pol iota fluorescent replication assay, 10 min. Potency, µM (highest dose often 115 µM), hits mostly inhibitors
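Pol iota at 10 nM preincubated 15 min with compounds at room temperature; reaction started with fluorescent substrate, 50 nM final. Fluorescence read kinetically at 0 and 10 min; buffer-only wells as negative control.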
Pol eta inh-1 – DNA polymerase eta (human) inhibition | Q9Y253 | Potency, µM (highest dose often 114 µM), actives largely listed as inhibitors | hit rate 1.2% among 390,000 | recombinant Pol eta, fluorescent DNA replication assay
Target sequence (Q9Y253 whole entry, looked up): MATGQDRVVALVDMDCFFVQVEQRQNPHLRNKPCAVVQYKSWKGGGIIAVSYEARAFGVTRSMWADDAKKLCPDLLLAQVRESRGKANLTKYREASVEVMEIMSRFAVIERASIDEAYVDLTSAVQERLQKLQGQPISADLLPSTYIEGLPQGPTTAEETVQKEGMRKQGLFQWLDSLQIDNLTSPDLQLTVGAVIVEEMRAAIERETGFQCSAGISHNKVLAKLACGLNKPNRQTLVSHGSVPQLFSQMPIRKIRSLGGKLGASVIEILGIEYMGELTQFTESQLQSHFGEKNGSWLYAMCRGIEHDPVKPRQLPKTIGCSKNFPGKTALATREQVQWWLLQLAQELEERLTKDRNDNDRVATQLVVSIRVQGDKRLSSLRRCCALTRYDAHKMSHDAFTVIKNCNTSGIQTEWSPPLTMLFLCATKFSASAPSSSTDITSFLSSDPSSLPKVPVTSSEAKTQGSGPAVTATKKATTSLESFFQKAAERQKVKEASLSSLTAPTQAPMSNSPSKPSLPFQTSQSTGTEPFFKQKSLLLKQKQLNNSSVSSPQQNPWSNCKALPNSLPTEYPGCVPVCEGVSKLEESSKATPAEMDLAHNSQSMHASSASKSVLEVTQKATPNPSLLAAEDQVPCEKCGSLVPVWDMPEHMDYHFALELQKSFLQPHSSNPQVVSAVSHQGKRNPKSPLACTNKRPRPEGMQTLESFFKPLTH
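Pol eta (10 nM) was preincubated with compounds for 15 min at room temperature, after which fluorescent replication substrate (50 nM final) was added to start the reaction. Fluorescence was read kinetically at 0 and 10 min.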
PI5P4K alpha inh – blocks human PI5P4K alpha kinase activity | max response, % | PI5P4Kalpha enzyme, ADP-Glo luminescence, 60 min; hits give low values | P48426 | hit rate 1.2% among 330,000; active = max response of -50% or lower; inconclusive = between -30% and -50%; inactive = -30% or higher; note: value at the top dose of about 77 µM
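Luminescence from ADP-Glo served as readout of PI5P4Kalpha activity in a qHTS format. Reaction: enzyme, substrate, compound, ATP at 5 microM final, 60 min at RT.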
POLI cherry-pick – Inhibitors of human DNA polymerase iota, confirmation; shares compounds with Pol kappa inh-1; Pol iota primer extension, TAMRA/BHQ fluorescence; Potency, µM, usual class: inhibitors; hit rate 77% among 1,500
Pol kappa inh-2 – confirmation of human DNA polymerase kappa inhibitors | shares compounds with Pol eta inh-1 | purified Pol-kappa, fluorescent strand-displacement substrate | Potency, µM, actives largely listed as inhibitors | hit rate 76% among 920
Pol eta inh-2 – Pol eta (human) inhibition, cherry-pick confirmation | Pol eta primer extension, TAMRA/BHQ fluorescence, 10 min | Potency, µM, hits mostly inhibitors | AID 720502 | shares compounds with Pol eta inh-1 | hit rate 64% among 2,600
A number is an active result; – = inactive; ? = inconclusive; · = no result shown; [ ] = dose if it differs, or a comment. Unless noted, calls come from the whole dose curve; as a rule, active = well fitted curve in the direction sought with a large enough effect; inconclusive = small, poorly fitted or top-dose-only effect, or another doubt; inactive = no such curve, though single readings can be large; an effect the other way counts as inactive or inconclusive.

SMILES | Pol kappa inh-1 | FEN1 inh | Pol beta inh | POLI inh | Pol eta inh-1 | PI5P4K alpha inh | POLI cherry-pick | Pol eta inh-2 | others
N#CCC(=O)Nc1ccc(C(=O)OCC(=O)N2CCN(C(=O)c3ccco3)CC2)cc1 | 45µM | – | · | 45µM | ? | – | ? | ?
O=C(COC(=O)c1ccc(F)cc1Cl)NCc1ccco1 | ? | – | · | 22µM | 40µM | – | 60 | ?
O=C(O)c1ccc(Cl)c(S(=O)(=O)Nc2ccc3cn[nH]c3c2)c1 | ? | – | 22µM | ? | 18µM | – | · | ?
C/C(N)=C(/C#N)C(=O)CSc1nnc(Nc2ccccc2)s1 | – | – | – | – | – | – | · | ·
O=C(CNS(=O)(=O)c1ccc(Br)cc1Cl)OCC(=O)c1ccc[nH]1 | – | – | · | – | – | – | · | ·
COc1ccc(-c2nc3oc4cc(OC)ccc4c(=O)c3c(=O)n2Cc2ccco2)cc1 | – | ? | – | – | ? | – | · | ·
O=C(Nc1ccc(S(=O)(=O)Nc2nccs2)cc1)c1nn(-c2ccccc2)ccc1=O | – | – | ? | – | 6.3µM | ? | 21 | 24 | Pol kappa inh-2=12
O=C(N/C=C/c1ccco1)NCc1ccccc1 | 35µM | ? | 16µM | ? | 18µM | ? | 27 | 27
O=C(O)CSc1nc2ccc(NC(=O)COc3ccc(Cl)cc3)cc2s1 | ? | – | 25µM | 79µM | 11µM | · | 67 | 30
COc1ccc(C2Nc3ccccc3C(=O)N2Cc2ccco2)cc1COc1ccc(N)cc1 (stereo unspecified) | · | · | · | · | · | · | 75 | 85
O=C(/C=C/c1ccc(Br)cc1)NC(=S)Nc1ccc(S(=O)(=O)Nc2nccs2)cc1 | – | – | ? | – | ? | – | 15 | 17
CCn1c(CN2CCC(C)CC2)nc2cc(NC(=O)COc3ccc([N+](=O)[O-])cc3)ccc21 | – | – | – | – | – | · | · | ·
CC(C)NC(=O)C1(C)CCCCN1Cc1ccc(OCc2ccccc2)cc1 (stereo unspecified) | · | · | · | · | · | – | · | ·
Cc1ccc(-n2c(SCC(N)=O)nnc2-c2cccnc2)c(C)c1 | – | – | – | – | – | – | · | ·
O=c1cc(-c2ccccc2O)oc2c1ccc1ccccc12 | –[19.4 µM] | · | · | · | · | · | · | ·
Cc1cc2nc(-c3ccc(SCc4ccc(C(=O)O)cc4)nc3)[nH]c2cc1C | – | ? | 22.4µM | ? | 28.2µM | -64.2 | · | 37.9
COc1cccc2c(SCC(=O)N/N=C/c3ccc(O)c(O)c3)cc(C)nc12 | 13µM | ? | 2µM | 11µM | 7.9µM | – | 30 | 19
Cc1ccccc1NC(=O)c1ccccc1NC(=O)c1ccccc1F | – | – | – | – | – | – | · | ·
Cn1c2ccccc2c2cc(/C=N/NC(=O)c3cc(O)ccc3O)ccc21 | 50µM | 56µM | 10µM | 10µM | 10µM | -90 | ? | 54
CC(=O)N1CCc2c(sc3c2c(=O)n(-c2ccccc2Cl)c(=O)n3C)C1 | – | – | – | – | – | · | · | ·
O=C1NC(=S)SC1=C1CCCC1 | 14.1µM | 79.4µM | 22.4µM | ? | 20µM | ? | · | ?
O=C(O)c1cccc(N2CCCC2)c1 | – | – | – | ? | ? | – | · | 76
O=C(O)CCc1ccc(-c2cccs2)n1CCC(=O)O | ? | – | 22.4µM | ? | 10µM | – | · | ?
COc1ccccc1OCCn1c(SCC(=O)O)nc2ccccc21 | 79µM | – | 28µM | ? | 22µM | – | · | ? | Pol kappa inh-2=34
CCOc1cc(C(=O)CCC(=O)OCC(=O)NC(=O)NCC(C)C)ccc1O | – | – | – | – | – | – | · | ·
